Measurements taken from the antibiotic and cytotoxicity screens of Wong et al. (2023).
Screen size: about 39,000 compounds; about 3,300 (8.5%) were called active. This excerpt belongs to a sample that is enriched for actives.

These compounds were tested on HepG2 (assay: cytotoxicity call (relative viability < 0.9)). Settings: 10 µM.

Row | Compound | cytotoxicity call
1 | C[C@H]1CCCCO[C@@H](CN(C)Cc2ccncc2)[C@@H](C)CN([C@@H](C)CO)C(=O)c2cc(NC(=O)Nc3ccccc3)ccc2O1 | inactive
2 | C=CC(C1=CC(=O)C(OC)=CC1=O)c1ccc(OC)cc1 (stereo not given) | active
3 | COc1ccc(C=CC(=O)c2cc(O)ccc2O)cc1 | active
4 | C[C@@H]1CN([C@H](C)CO)C(=O)c2cccc(NC(=O)c3cnccn3)c2O[C@H]1CN(C)Cc1ccncc1 | inactive
5 | CO[C@@H]1CN(C)C(=O)c2cc(NC(=O)Nc3ccccc3F)ccc2OC[C@@H](C)N(Cc2ccccc2C(=O)O)C[C@H]1C | inactive
6 | C[C@H](CO)N1C[C@H](C)[C@@H](CN(C)Cc2ccc(C(=O)O)cc2)Oc2ccc(NC(=O)Cn3cnnn3)cc2CC1=O | inactive
7 | C[C@@H]1CN([C@@H](C)CO)C(=O)c2cccc(NC(=O)Nc3ccc(F)cc3)c2O[C@@H]1CN(C)Cc1ccc(C(=O)Nc2ccccc2N)cc1 | active
8 | CCC(=O)N[C@H]1CC[C@H](CC(=O)OC)O[C@@H]1CO | inactive
9 | O=c1c(O)c(-c2ccccc2)oc2ccccc12 | inactive
10 | COc1ccc(S(=O)(=O)N(C)C[C@@H]2Oc3c(NC(=O)c4ccncc4)cccc3C(=O)N([C@@H](C)CO)C[C@@H]2C)cc1 | inactive
11 | Cc1ccc(S(=O)(=O)Nc2ccc3c(c2)C(=O)N([C@H](C)CO)C[C@@H](C)[C@H](CN(C)C(=O)Nc2ccc(C(F)(F)F)cc2)OCCCC[C@H](C)O3)cc1 | inactive
12 | C[C@@H]1CN([C@@H](C)CO)C(=O)c2cc(NC(=O)Nc3ccc(C(F)(F)F)cc3)ccc2O[C@H]1CN(C)Cc1ccc(Oc2ccccc2)cc1 | active
13 | C[C@H](CO)N1C[C@H](C)[C@H](CN(C)Cc2ccc(Oc3ccccc3)cc2)Oc2ccc(NC(=O)Nc3ccccc3)cc2C1=O | inactive
14 | COc1ccc(S(=O)(=O)Nc2ccc3c(c2)C(=O)N([C@H](C)CO)C[C@@H](C)[C@H](CN(C)C(=O)NC2CCCCC2)OCCCC[C@@H](C)O3)cc1 | inactive
15 | Cc1ccc(S(=O)(=O)Nc2ccc3c(c2)C(=O)N([C@H](C)CO)C[C@H](C)[C@@H](CN(C)CC2CCCCC2)OCCCC[C@H](C)O3)cc1 | inactive
16 | Cc1cc(-c2ccc(N=Nc3ccc4c(S(=O)(=O)[O-])cc(S(=O)(=O)[O-])c(N)c4c3O)c(C)c2)ccc1N=Nc1ccc2c(S(=O)(=O)[O-])cc(S(=O)(=O)[O-])c(N)c2c1O.[Na+].[Na+].[Na+].[Na+] | active
17 | Cc1ccc(S[C@]2(C(=O)NCCN3CCOCC3)CC(=O)N(Cc3cc(C(F)(F)F)cc(C(F)(F)F)c3)[C@@H]2c2ccc(CO)cc2I)cc1 | inactive
18 | O=C(CCCCCCC(=O)Nc1ccccc1O)N/N=C/c1cc(Br)c(O)c(Br)c1 | inactive
19 | NC(=S)Nc1ccncc1 | inactive
20 | O=C1O[C@H](c2ccccc2)[C@H](c2ccccc2)N2[C@H]1[C@@H](C(=O)NC[C@@H](O)c1ccccc1)[C@]1(C(=O)Nc3ccc(C#CC4(O)CCCCCC4)cc31)[C@H]2c1ccccc1OCCO | inactive
21 | COc1ccc(S(=O)(=O)Nc2ccc3c(c2)C(=O)N([C@H](C)CO)C[C@H](C)[C@H](CN(C)S(=O)(=O)c2ccc(C)cc2)O3)cc1 | inactive
22 | C[C@H](CO)N1C[C@H](C)[C@@H](CN(C)Cc2ccncc2)OCCCC[C@H](C)Oc2ccc(NS(=O)(=O)c3ccc(Cl)cc3)cc2C1=O | inactive

Row | Compound | cytotoxicity call
23 | CNC1CCC(c2ccc(Cl)c(Cl)c2)c2ccccc21.Cl (stereo not given) | active
24 | COc1ccc([C@@H](N)c2ccccc2)cc1 | inactive
25 | Cc1ccc(S(=O)(=O)N(C)C[C@H]2Oc3ccc(NS(C)(=O)=O)cc3C(=O)N([C@H](C)CO)C[C@@H]2C)cc1 | inactive
26 | C=CC(=O)Nc1cccc(Nc2nc(Nc3ccc(NC4CN(CCF)C4)cc3OC)ncc2C(F)(F)F)c1 | active
27 | C[C@@H]1CCCCO[C@H](CN(C)Cc2ccc3c(c2)OCO3)[C@@H](C)CN([C@H](C)CO)C(=O)c2cc(NC(=O)Nc3ccc(F)cc3)ccc2O1 | active
28 | CC(C)CN1C(=O)[C@@]2(c3ccc([N+](=O)[O-])cc3)CC(=O)N(CC3C4CC5CC(C4)CC3C5)[C@@H]2c2ccc(CO)cc21 (stereo not given in full) | inactive
29 | Cc1noc(C)c1NC(=O)N(C)C[C@H]1Oc2ncc(C#CCN(C)C)cc2C(=O)N([C@@H](C)CO)C[C@H]1C | inactive
30 | C[C@@H]1CN([C@@H](C)CO)C(=O)c2cc(NC(=O)Nc3cccc4ccccc34)ccc2O[C@@H]1CN(C)Cc1ccc(C(F)(F)F)cc1 | active
31 | C[C@@H]1CCCCO[C@H](CN(C)S(=O)(=O)c2ccccc2)[C@H](C)CN([C@@H](C)CO)C(=O)c2cc(NS(=O)(=O)c3ccc(Cl)cc3)ccc2O1 | inactive
32 | Cc1noc(C)c1S(=O)(=O)N(C)C[C@@H]1Oc2ccc(N(C)C)cc2CC(=O)N([C@@H](C)CO)C[C@H]1C | inactive
33 | COc1ccc([C@H]([C@@H](O)Cc2ccccc2)N(C[C@H](/C=C/c2ccccc2)NC(=O)C(Cl)(Cl)Cl)[C@@H](Cc2ccccc2)C(OC)OC)cc1 | inactive
34 | Cc1noc(C)c1NC(=O)N(C)C[C@H]1OCCCC[C@@H](C)Oc2ccc(NS(=O)(=O)c3cccs3)cc2C(=O)N([C@@H](C)CO)C[C@@H]1C | inactive
35 | C[C@@H]1CN([C@H](C)CO)C(=O)c2cc(NC(=O)CCC(F)(F)F)ccc2O[C@@H](C)CCCCO[C@H]1CN(C)S(=O)(=O)c1ccc(Cl)cc1 | active
36 | C[C@H](CO)N1C[C@H](C)[C@H](CN(C)Cc2ccc(Oc3ccccc3)cc2)Oc2ccc(NS(=O)(=O)c3ccc(Cl)cc3)cc2C1=O | inactive
37 | Cc1noc(C)c1S(=O)(=O)Nc1ccc2c(c1)C(=O)N([C@@H](C)CO)C[C@H](C)[C@H](CN(C)C(=O)Nc1ccc(C(F)(F)F)cc1)OCCCC[C@H](C)O2 | inactive
38 | Cc1ccc(S(=O)(=O)Nc2cccc3c2O[C@@H](CN(C)Cc2ccc(-c4ccccc4)cc2)[C@H](C)CN([C@H](C)CO)C3=O)cc1 | inactive
39 | COc1ccc(NC(=O)Nc2ccc3c(c2)C(=O)N([C@@H](C)CO)C[C@H](C)[C@H](CN(C)Cc2ccc(Cl)c(Cl)c2)O3)cc1 | active
40 | C[C@@H]1CN([C@H](C)CO)C(=O)Cc2cc(NS(=O)(=O)c3ccc(Cl)cc3)ccc2O[C@H]1CN(C)Cc1ccc(Cl)c(Cl)c1 | inactive
41 | CC(=O)[C@]1(O)Cc2c(O)c3c(c(O)c2[C@@H](O[C@@H]2C[C@@H](N)[C@H](O)[C@@H](C)O2)C1)C(=O)c1c(O)cccc1C3=O | active
42 | C[C@H](CO)N1C[C@H](C)[C@H](CN(C)C(=O)Nc2ccc3c(c2)OCO3)OCCCC[C@H](C)Oc2ccc(NC(=O)Nc3cccc4ccccc34)cc2C1=O | inactive
43 | CCc1nc2ccc(C(=O)Nc3cc(-c4ccccc4)ccc3OC)cn2c1N(C)CCCc1ccccc1 | inactive
44 | CCCNC(=O)Nc1ccc2c(c1)OC[C@@H](C)N(Cc1ccc(-c3ccccn3)cc1)C[C@@H](C)[C@H](OC)CN(C)C2=O | inactive

Row | Compound | cytotoxicity call
45 | COc1ccc(NC(=O)Nc2ccc3c(c2)CC(=O)N([C@@H](C)CO)C[C@H](C)[C@@H](CN(C)C(=O)Nc2ccc(C(F)(F)F)cc2)O3)cc1 | inactive
46 | CN(C)CN1C(=O)c2ccccc2C1=O | inactive
47 | C[C@@H]1CN([C@@H](C)CO)C(=O)c2cccc(NS(=O)(=O)c3cccs3)c2O[C@H]1CN(C)S(=O)(=O)c1ccccc1 | inactive
48 | C[C@@H]1CN([C@@H](C)CO)C(=O)c2cc(NC(=O)C3CC3)ccc2O[C@@H]1CN(C)Cc1ccc(C(=O)O)cc1 | inactive
49 | C[C@@H]1CCCCO[C@H](CN(C)Cc2ccc(C(=O)O)cc2)[C@@H](C)CN([C@H](C)CO)C(=O)c2cc(NS(=O)(=O)c3ccccc3)ccc2O1 | inactive
50 | C[C@@H]1CCCCO[C@H](CN(C)C(=O)NC2CCCCC2)[C@H](C)CN([C@@H](C)CO)C(=O)c2cc(NS(=O)(=O)c3ccc(Cl)cc3)ccc2O1 | inactive
51 | C[C@@H]1CCCCO[C@H](CN(C)Cc2ccccc2)[C@@H](C)CN([C@H](C)CO)C(=O)c2cc(NC(=O)Nc3ccc(C(F)(F)F)cc3)ccc2O1 | active
52 | Cc1noc(C2CNC2)n1 | inactive
53 | C[C@@H]1CN([C@H](C)CO)C(=O)Cc2cc(NC(=O)Cc3ccccc3)ccc2O[C@@H]1CN(C)Cc1ccc(Oc2ccccc2)cc1 | active
54 | Cc1noc(C)c1NC(=O)N(C)C[C@H]1Oc2ccc(NC(=O)C3CC3)cc2CC(=O)N([C@@H](C)CO)C[C@@H]1C | inactive
55 | CO[C@H](CN(C)C(=O)C1CCOCC1)[C@@H](C)CN(C(=O)Nc1ccc(C(F)(F)F)cc1)[C@H](C)CO | inactive
56 | C[C@@H]1CCCCO[C@H](CN(C)Cc2ccc(Cl)c(Cl)c2)[C@@H](C)CN([C@@H](C)CO)C(=O)c2cc(NS(C)(=O)=O)ccc2O1 | inactive
57 | COc1ccccc1C#Cc1ccc2c(c1)O[C@@H](CN(C)Cc1ccncc1)[C@H](C)CN([C@H](C)CO)S2(=O)=O | inactive
58 | C[C@@H]1CCCCO[C@H](CN(C)Cc2ccc(C(=O)Nc3ccccc3N)cc2)[C@@H](C)CN([C@H](C)CO)C(=O)c2cc(N(C)C)ccc2O1 | inactive
59 | COc1ccc(NC(=O)Nc2ccc3c(c2)C(=O)N([C@@H](C)CO)C[C@H](C)[C@H](CN(C)Cc2ccc(C(F)(F)F)cc2)O3)cc1 | inactive
60 | CN1C(=O)c2cc(NC(=O)c3ccc(F)c(F)c3)ccc2OC[C@H]2O[C@@H](CC(=O)N3CCOCC3)CC[C@@H]21 | inactive
61 | C/C=C/c1cccc(-c2nc(C(=O)NCc3cccc(OC)c3)cc3c2[C@@H](CCO)N([S@](=O)C(C)(C)C)C3)c1 | inactive
62 | C[C@@H]1CN([C@H](C)CO)C(=O)c2cccc(NC(=O)Nc3ccc(C(F)(F)F)cc3)c2O[C@@H]1CN(C)C(=O)Nc1cccc2ccccc12 | inactive
63 | Cc1noc(C)c1NC(=O)Nc1cccc2c1O[C@@H](CN(C)S(=O)(=O)c1cn(C)cn1)[C@@H](C)CN([C@@H](C)CO)C2=O | inactive
64 | CC(C)NC(=O)N(C)C[C@H]1Oc2ccc(NC(=O)C3CCCCC3)cc2CC(=O)N([C@@H](C)CO)C[C@H]1C | inactive
65 | COc1cccc(S(=O)(=O)N(C)C[C@H]2Oc3ncc(C#CCC(C)C)cc3C(=O)N([C@@H](C)CO)C[C@@H]2C)c1 | inactive
